Bioassay records as filed in PubChem.
PGE2 EP2 inh: inhibitors of human EP2 prostaglandin E2 receptor. P43116. C6 glioma cells expressing human EP2, cAMP TR-FRET; cells stimulated with saturating PGE2. inhibition, % at 25 µM. actives 0.52% (n = 260,000). AID 1422;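 active = percent inhibition above 40 after rounding to a whole number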;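 note: rat C6 glioma host cells with rolipram phosphodiesterase inhibitor present; the protocol text gives 20 µM as final concentration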
CHT block: human CHT choline transport inhibition; Q9GZV3; CHT-expressing cells, membrane potential dye, choline response; hits give low values; B-score at 10 µM; actives 0.86% (n = 310,000); AID 488975;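 active = B-score over 3 SD under the library average, and starting fluorescence ratio not unusually high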;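 note: choline stimulus applied at its EC90 after an EC20 pre-addition; B-score computed on integrated fluorescence ratio after choline addition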
Target sequence (Q9GZV3 whole entry, looked up): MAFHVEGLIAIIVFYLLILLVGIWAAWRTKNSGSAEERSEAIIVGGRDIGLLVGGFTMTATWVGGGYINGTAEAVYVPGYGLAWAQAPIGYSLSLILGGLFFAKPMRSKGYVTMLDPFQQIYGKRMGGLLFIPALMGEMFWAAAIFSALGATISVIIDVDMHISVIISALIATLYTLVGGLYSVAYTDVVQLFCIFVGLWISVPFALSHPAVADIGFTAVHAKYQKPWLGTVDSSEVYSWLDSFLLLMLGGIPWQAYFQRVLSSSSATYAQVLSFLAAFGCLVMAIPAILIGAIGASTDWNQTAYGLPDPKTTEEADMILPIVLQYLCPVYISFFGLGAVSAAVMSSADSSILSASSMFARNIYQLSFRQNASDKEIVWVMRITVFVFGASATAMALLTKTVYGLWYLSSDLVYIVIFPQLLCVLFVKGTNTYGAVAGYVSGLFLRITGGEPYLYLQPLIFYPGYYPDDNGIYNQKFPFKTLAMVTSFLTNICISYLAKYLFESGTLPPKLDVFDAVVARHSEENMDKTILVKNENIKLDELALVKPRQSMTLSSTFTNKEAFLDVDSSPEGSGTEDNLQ
CHT PAM: human CHT allosteric activation | Q9GZV3 | CHT-expressing cells, membrane potential dye, choline EC20; hits give high values; LV-AA mutant CHT in HEK293 cells | B-score at 10 µM | actives 0.49% (n = 310,000) | AID 488977;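 active = initial fluorescence not abnormally high and integrated response B-score, plate-corrected, over 3 SD above library mean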
EP2 modulator: modulators of human EP2 prostaglandin E2 receptor | actives 0.83% (n = 260,000) | P43116 | EP2-expressing cells, cAMP HTRF FRET, PGE2 co-stimulation | AID 940 | induction, % at 25 µM;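 active = compounds whose cAMP rise, as percent of the full-agonist control response, exceeds 60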;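 note: rat C6 glioma line stably carrying human EP2 under a CMV promoter; the protocol text gives 20 µM as final concentration; 100% = response of wells given 1 µM PGE2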
CHT block conf: confirmation of human choline transporter CHT inhibitors | shares compounds with CHT block | CHT-expressing cells, choline membrane potential dye; LV-to-AA substituted CHT, HEK293 cells | CHT activity remaining % of control (hits give low values), % at 10 µM | actives 70% (n = 2,400) | AID 493221;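 active = choline transporter activity left, mean of duplicates at 10 µM, below buffer-only control mean minus 3 SD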;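 note: depolarization triggered by choline at its EC90 following an EC20 pre-addition; 0% = hemicholinium-3 full block and 100% = buffer-only control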
HEK293 CHT ctr: activity in parental HEK293 cells lacking CHT; shares compounds with CHT block; AID 493222; membrane potential ratio readout (active if shifted either direction beyond buffer ±3SD; no single direction) at 10 µM; actives 4% (n = 2,400); membrane potential dye, choline response; active = decrease or increase beyond buffer ±3SD;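 note: parental cells lack the transporter so any hit is non-specific; ratio is peak minus trough fluorescence over baseline after EC90 choline challenge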
* marks the source's active call; other numbers are inactive results; i = inactive; x = no result shown. This is a sample that favours compounds with a hit; in the whole collection about 2% have one here.

SMILES	PGE2 EP2 inh	CHT block	CHT PAM	EP2 modulator	CHT block conf	HEK293 CHT ctr
O=C(CS(=O)c1ccc(C(F)(F)F)cc1[N+](=O)[O-])Oc1ccccc1 (stereo unspecified)	14.5	-4.98*	i	-19.7	-5.7%*	i
N=c1n(CCN2CCOCC2)c2ccccc2n1CC(O)COc1ccccc1 (stereo unspecified)	6.0	i	i	11.8	x	x
Cc1cc2cc3c(cc2nc1SCC(=O)Nc1nccs1)OCCO3	20.6	x	x	12.7	x	x
COc1ccc(/C=C2\COc3ccccc3C2=O)cc1OC	17.8	i	i	-49.4	x	x
COc1ccc(C(=O)NC(=S)NNC(=O)c2ccc(C)cc2)cc1	x	-7.2*	i	x	48.7%*	i
CC1=CC(C)(C)n2c(O)c(N=NC(N)=S)c3c(C)ccc1c32	23.3	i	i	17.0	x	x
Cc1c(C(=O)Nc2ccc(S(=O)(=O)NCC3CCCO3)cc2)cccc1[N+](=O)[O-] (stereo unspecified)	4.6	-5.17*	i	-23.1	41.3%*	i
Cc1cccn2c(=O)c3cc(C#N)c(=NC(=O)c4ccncc4)n(CCCOC(C)C)c3nc12	8.4	i	i	36.0	x	x
Cc1sc2nc(C(C)C)n3c(=O)n(CC(=O)N4CCNC(=O)C4(C)C)nc3c2c1C	x	x	x	-44.3	x	x
O=C(O)c1ccc(/C=C2\COc3ccccc3C2=O)cc1	x	-6.76*	i	x	33.4%*	i
CC1CCCCC1NC(=O)Cn1nc(-c2ccccc2)ccc1=O (stereo unspecified)	13.3	-5.37*	i	3.8	64.2%*	i
CCN1C(=S)N[C@@H](c2ccccc2)C(C(=O)OC)=C1C	x	i	i	x	x	x
CCOc1nc(-c2ccc(C)cc2)ccc1-c1noc(COC)n1	10.0	i	i	42.8	x	x
COC(=O)C1(CC2CC(c3cccc(Br)c3)=NO2)CCN(C(=O)OC(C)(C)C)CC1 (stereo unspecified)	x	-4.99*	i	x	i	i
CCOC(=O)c1cc(NC(=O)c2ccoc2C)cc(C(=O)OCC)c1	7.0	-6.11*	i	37.5	39.6%*	i
O=C(Cn1c(C(F)(F)F)nc2ccccc21)N1CCc2ccccc2C1	6.4	x	x	-110.8	x	x
Cc1ccc(C(=O)NNC(=S)NC(=O)COc2ccccc2)cc1	35.7	-6.08*	i	-55.4	i	i
COc1ccc(OCCSc2nnc(C)n2-c2ccccc2)cc1	6.2	-4.99*	i	-2.8	i	i
O=[N+]([O-])c1cc(Br)cc(C=Nc2ccc3c(c2)OCO3)c1O	10.0	-7.99*	i	-22.8	31.9%*	i
CC1=NN(C(=O)c2ccc(Br)cc2)C(O)(C(F)(F)OC(F)(F)F)C1 (stereo unspecified)	x	-5.14*	i	6.3	44.0%*	i
Cc1ncc(-c2ccncc2)c(C2CCCN(C(=O)c3ccncc3)C2)n1 (stereo unspecified)	x	x	x	-46.9	x	x
Cn1c(N2CCC(C(=O)NC3CCCCC3)CC2)nc2ccccc21	3.8	x	x	-5.1	x	x
COCCNC(=O)c1ccc2c3n(nc2c1)-c1ccc(Cl)cc1CO3	3.3	i	i	-10.9	x	x
CCN(CC(=O)NCc1cccs1)S(=O)(=O)c1ccc(C(C)C)cc1	5.3	-5*	i	-46.8	59.6%*	i
Cc1cccc2cc(C(c3nnnn3C3CCCCC3)N3CCc4ccccc4C3)c(=O)[nH]c12 (stereo unspecified)	13.9	x	x	23.1	x	x
SMILES	PGE2 EP2 inh	CHT block	CHT PAM	EP2 modulator	CHT block conf	HEK293 CHT ctr
O=C(CSc1ccccn1)N1CCN(c2ncc(C(F)(F)F)cc2Cl)CC1	6.8	-5.3*	i	31.6	i	i
CCCCNC(=O)c1ccc2c(OCC)n(CCCC)nc2c1	6.7	-7.08*	i	-17.7	57.5%*	i
N=C(N)SCc1ncccc1O	1.5	i	i	12.3	x	x
O=C(NNC(=S)Nc1ccc(Cl)cc1Cl)c1ccc(N2CCOCC2)c([N+](=O)[O-])c1	9.5	-5.45*	i	-31.4	34.8%*	i
CCNc1nc2[nH]c(=O)c3c(c2s1)OC(N)=C(C#N)C3c1ccc(C)cc1 (stereo unspecified)	9.4	-4.95*	i	24.2	67.3%*	i
Cc1ccc(C(=O)Nc2ccc(N3CCN(C(=O)C(C)C)CC3)cc2)cc1	11.4	x	x	-0.6	x	x
Cc1cccc2sc(N(CCCN(C)C)C(=O)c3ccc(Cl)s3)nc12	6.7	-6.8*	i	-26.1	26.6%*	i
Cc1ccc(S(=O)(=O)N2CCCCC2)cc1NC(=O)CSc1nncn1-c1ccccc1	9.0	-6.14*	i	-7.1	40.8%*	i
O=C(C1CC1)N(Cc1nc2ccccc2c(=O)[nH]1)C1CCCC1	4.7	x	x	-2.6	x	x
COc1cccc(-n2c(CCn3nc(C)c([N+](=O)[O-])c3C)n[nH]c2=S)c1	1.7	i	i	31.9	x	x
C=Cn1cc[n+](CC(=O)c2ccc(Br)cc2)c1	x	-6.75*	i	x	30.4%*	i
Cc1cccc2c1NC(=O)C21NN=C(c2ccccc2)S1 (stereo unspecified)	16.0	x	x	-5.2	x	x
CC(NC(=O)C1(c2cccc(F)c2)CCCC1)c1nc(-c2cccnc2)n[nH]1 (stereo unspecified)	6.8	x	x	-30.0	x	x
CCOc1cc(/C=C2\N=C(c3cccc(C)c3)OC2=O)ccc1OC(=O)CC	18.3	x	x	-16.6	x	x
CC1(C)Cc2c(sc3ncn(N)c(=N)c23)CO1	x	i	i	11.5	x	x
O=C(N/N=C/C=C/c1ccccc1[N+](=O)[O-])c1cc(-c2cccnc2)nc2ccccc12	4.0	-9.2*	i	-6.6	i	i
CC1=N/C(=C\c2ccc(OC(C)C)cc2)C(=O)N1c1ccc(C(=O)O)cc1	4.7	i	i	3.1	x	x
C=CCn1c(SCC(=O)Nc2cccc(Cl)c2C)nnc1-c1ccncc1	6.2	x	x	-34.1	x	x
CC(C)(C)CC(C)(C)NCC(O)COc1c(F)cc(Br)cc1F (stereo unspecified)	9.0	-5.53*	i	-11.5	60.1%*	-9.05*
CCN(CC)CCCC(C)NC(=O)c1c(NC(=O)c2ccccc2)sc2c1CCCC2 (stereo unspecified)	x	-7.58*	i	x	39.2%*	i
CC1=NN(C(=O)CSCc2ccccc2)C(O)(c2ccc(Cl)cc2)C1 (stereo unspecified)	1.1	-6.51*	i	13.1	i	i
CCCCN(CCCC)c1cn[nH]c(=O)c1Cl	13.8	-6.58*	i	26.0	66.3%*	i
CCOC(=O)c1ccc2c(c1)[n+](CC)c(C)n2-c1ccccc1	6.0	i	i	35.5	x	x
COc1ccc(C2=NN(c3ccc(C(=O)O)cc3)C(c3ccc(OC)c(OC)c3)C2)cc1 (stereo unspecified)	x	-5.29*	i	x	62.5%*	i
Cc1ccccc1-n1nc(C)c(CN(C)CCN2CCCCC2)c1C	6.4	x	x	-38.9	x	x
COc1ccccc1NS(=O)(=O)c1ccc(O)c(C(=O)OCC(=O)c2ccc(Cl)cc2Cl)c1	2.5	-5.33*	i	3.7	62.2%*	i
CCN(CC)CCCNC(=O)c1ccccc1NC(=O)C1=CSCCO1	x	-11.6*	i	x	21.4%*	i
